From PubChem BioAssay
Measured potencies and affinities stand elsewhere. Activity calls are given as the source filed them.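 How the source made its calls: active means fitted dose curve reaches 40% lysis signal rise at or below the highest valid concentration tested for that sample; inconclusive means flat fit between 30% and 70%, or poor curve fit; inactive means signal falls, stays flat within 30%, or no crossing.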

Assay: inducers of Cryptococcus neoformans cell lysis, dose response, AK release luminescence, cherry-picks (AID 687000);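 further: luminescent detection of adenylate kinase leaking from lysed yeast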
Details: C. neoformans lysis, adenylate kinase release luminescence, 4 h, 100% = twice the neutral-control signal; series mostly up to 15 µM

outcome, inactive:
C[C@@H]1CN([C@@H](C)CO)S(=O)(=O)c2ccc(C#Cc3ccccn3)cc2O[C@H]1CN(C)Cc1ccccc1
CCOc1ccc(C(=O)NC(=S)Nc2ccccc2N2CCC(C)CC2)cc1[N+](=O)[O-]
C[C@@H]1CN([C@H](C)CO)C(=O)c2cc(NS(=O)(=O)c3ccc(Cl)cc3)ccc2O[C@H]1CN(C)S(=O)(=O)c1ccc(F)cc1
C[C@H]1CN([C@@H](C)CO)C(=O)Cc2cc(NC(=O)CCCCCC(=O)Nc3ccccc3N)ccc2O[C@H]1CN(C)Cc1ccc2c(c1)OCO2
COc1ccccc1CN1CC[C@H]2[C@H](CO)Nc3ccc(C#Cc4ccccc4)cc3[C@H]21
Cc1ccc(NC(=O)C2(C)CCN2C(=O)CC2CCCC2)cc1 (centres undefined)
O=C(Nc1ccccc1)N[C@@H]1CC[C@@H](CCNC(=O)c2ccccc2F)O[C@H]1CO
CCC(=O)Nc1ccc2c(c1)C(=O)N(C)C[C@@H](OC)[C@H](C)CN[C@@H](C)CO2
COc1ccccc1C(=O)Nc1ccc2c(c1)OC[C@H](C)N(C(C)=O)C[C@H](C)[C@H](OC)CN(C)C2=O
CC(C)(C)NC(=O)CSc1ncnc2c1cnn2-c1ccccc1
CC(C)NC(=O)Nc1ccc2c(c1)C(=O)N([C@@H](C)CO)C[C@@H](C)[C@@H](CN(C)S(=O)(=O)c1ccc(Cl)cc1)OCCCC[C@@H](C)O2
C/C=C/c1ccc([C@@H]2[C@@H](CO)N3CCCCN(C(=O)Nc4ccc(OC)cc4)C[C@H]23)cc1
C[C@@H]1CCCCO[C@@H](CN(C)Cc2ccc3c(c2)OCO3)[C@@H](C)CN([C@H](C)CO)C(=O)c2cc(NS(=O)(=O)c3ccc(F)cc3)ccc2O1
CCCN1CCCC[C@H]1C(=O)Nc1c(C)cccc1C
C[C@@H]1CN([C@@H](C)CO)S(=O)(=O)c2ccc(-c3ccccc3)cc2O[C@H]1CN(C)C(=O)C1CCCCC1
O=C([C@H]1[C@H](CO)[C@H]2Cn3c(cccc3=O)[C@H]2N1CCC(F)(F)F)N1CCCCC1
CO[C@H]1CN(C)C(=O)c2cc(NS(=O)(=O)CC(F)(F)F)ccc2OC[C@@H](C)N(Cc2cccnc2)C[C@@H]1C
C[C@@H]1CN([C@H](C)CO)C(=O)c2cc(C#CC(C)(C)O)cnc2O[C@@H]1CN(C)Cc1cncnc1
CC=Cc1ccc2n(c1=O)C[C@H]1[C@H](CO)[C@@H](C(=O)N3CCc4ccccc4C3)N(C(=O)C3CC3)[C@@H]21 (mixture of isomers)
C[C@H]1CN([C@@H](C)CO)C(=O)c2cc(NC(=O)Nc3cccc4ccccc34)ccc2O[C@@H]1CN(C)C(=O)Nc1ccc(C(F)(F)F)cc1
C[C@@H]1CN([C@@H](C)CO)C(=O)c2c(c3ccccc3n2C)-c2ccccc2CO[C@@H]1CN(C)S(=O)(=O)c1ccc(Cl)cc1
CCC(C(=O)Nc1c(C)cc(C)cc1C)N1CCCCCC1 (centres undefined)
C[C@@H]1CCCCO[C@@H](CN(C)Cc2ccc(C(F)(F)F)cc2)[C@@H](C)CN([C@@H](C)CO)C(=O)c2cc(NS(=O)(=O)c3cn(C)cn3)ccc2O1
COc1ccccc1C(=O)Nc1ccc2c(c1)C(=O)N(C)C[C@@H](OC)[C@H](C)CN(C)[C@@H](C)CO2
C[C@H](CO)N1C[C@H](C)[C@H](CN(C)Cc2cccc(C(F)(F)F)c2)OCc2cnnn2CCCC1=O
Cc1ccccc1CN(C)C[C@H]1OCc2cn(nn2)CCCC(=O)N([C@@H](C)CO)C[C@H]1C
C[C@H](CO)N1C[C@H](C)[C@H](CN(C)Cc2cccnc2)Oc2ncc(C#CC3(O)CCCC3)cc2C1=O
Cc1cccc(N2CCN(C(=O)C3CCC(=O)N3C(C)C)CC2C)c1 (centres undefined)
C[C@@H]1CN([C@@H](C)CO)C(=O)c2cc(N(C)C)ccc2O[C@@H]1CN(C)C(=O)Nc1ccc(C(F)(F)F)cc1
COCCNC(=O)C[C@H]1C=C[C@@H](NS(=O)(=O)c2ccc(C)cc2)[C@H](CO)O1
Cc1cccc(C)c1NC(=O)C(C)N1CCCC1 (centres undefined)
O=C(C1CCOCC1)N1CC[C@@H]2[C@H]1c1cc(Br)ccc1N[C@@H]2CO
C[C@H](CO)N1C[C@H](C)[C@H](CN(C)Cc2ccccc2)Oc2cc(C#Cc3ccccn3)ccc2S1(=O)=O
CCCC#Cc1cnc2c(c1)C(=O)N([C@@H](C)CO)C[C@H](C)[C@H](CN(C)C(=O)Nc1cccc(F)c1)O2
CO[C@@H]1CN(C)C(=O)c2ccc(NC(=O)C3CC3)cc2OC[C@H](C)N(C(=O)c2ccncc2)C[C@H]1C
Cc1cccc(-c2ccc([C@@H]3[C@H]4CN(C(=O)c5ccc6c(c5)OCO6)CCCCN4[C@H]3CO)cc2)c1
O=C(c1cccnc1)N1CCC(Oc2ccc(C(=O)N3CCCC(O)C3)cc2)CC1 (centres undefined)
COc1ccccc1CNC(=O)C[C@@H]1CC[C@@H]2[C@H](COc3ccc(NC(C)=O)cc3C(=O)N2C)O1
C[C@@H]1CCCCO[C@H](CN(C)Cc2ccc3c(c2)OCO3)[C@H](C)CN([C@H](C)CO)C(=O)c2cc(NC(=O)Nc3cccc4ccccc34)ccc2O1
